# Inconclusive results are not listed. Entries that show only a call come without a potency. Values without a mark were called inactive. Calls of active or inactive are those of the source. The call rests on the fitted dose curve; in most records, active means well fitted curve in the direction sought with a large enough effect; inconclusive means small, poorly fitted or top-dose-only effect, or another doubt; inactive means no such curve, though single readings can be large; an effect the other way counts as inactive or inconclusive.
# Key:
# [1] = target: Cellular tumor antigen p53 (Homo sapiens) (UniProt P04637); experiment: Primary qHTS for small molecule compounds that upregulate eGFP-tagged delta133p53alpha (in N-terminal) cells. (AID 2060322); conditions: NCI-H358 eGFP-delta133p53alpha fluorescence, 24 h; activation: stronger effect = higher value; further: nearly all actives have a fitted effect of over 75% in size; further: potency means the concentration at half of the fitted maximal effect
# Chain of Cellular tumor antigen p53 (Homo sapiens) (P04637 whole entry, looked up): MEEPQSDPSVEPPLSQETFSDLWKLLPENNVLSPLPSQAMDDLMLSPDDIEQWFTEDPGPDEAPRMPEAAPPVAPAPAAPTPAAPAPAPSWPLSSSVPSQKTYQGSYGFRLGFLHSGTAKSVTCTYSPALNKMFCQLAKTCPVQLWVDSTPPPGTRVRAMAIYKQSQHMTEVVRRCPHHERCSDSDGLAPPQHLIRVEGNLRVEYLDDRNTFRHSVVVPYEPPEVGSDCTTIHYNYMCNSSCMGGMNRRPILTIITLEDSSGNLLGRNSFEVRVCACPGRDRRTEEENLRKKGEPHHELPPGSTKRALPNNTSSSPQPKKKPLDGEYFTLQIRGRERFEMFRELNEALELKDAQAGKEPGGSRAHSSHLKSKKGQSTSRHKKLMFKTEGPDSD
# Outline: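 NCI-H358 cells pre-induced 24 h with 10 ng/ml doxycycline to express N-terminal eGFP-delta133p53alpha, then dosed 24 h at 37C without doxycycline; fixed, Hoechst-stained, GFP intensity by laser scanning cytometry, normalized to DMSO (0%) and 57.5 uM 5-azacytidine (100%).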
# [2] = target: Aldehyde dehydrogenase, mitochondrial (Homo sapiens) (UniProt P05091); experiment: qHTS for Inhibitors of the Aldehyde Dehydrogenase Family (ALDH2) Primary screen (AID 2061308); conditions: ALDH2 enzyme inhibition qHTS, 1536-well; series mostly up to 56 µM; further: nearly all actives have a fitted effect of over 55% in size
# [3] = target: Retinaldehyde dehydrogenase 3 (Homo sapiens) (UniProt P47895); experiment: qHTS for Inhibitors of the Aldehyde Dehydrogenase Family (ALDH1A3) Primary screen (AID 2061315); conditions: ALDH inhibition qHTS; series mostly up to 56 µM
Structure (SMILES),Potency [1],Potency [2],Potency [3],activation [1]
CC(C)=CCCC1(C)/C=C/C(OC(=O)C=C(C)C)C(C)(O)/C=C/C(=O)/C(CO)=C\C1 (stereo unspecified),10.4 µM (active),inactive,inactive,
C=C1C(=O)O[C@@H]2/C=C(/C)CC3C=C(C[C@H](OC(=O)/C(C)=C\C)[C@@H]12)C(=O)O3 (stereo partly specified),11.7 µM (active),inactive,inactive,
COC1C2=C(COC2=O)C2(C)CCCC(C)(CO)C2C1OC(=O)c1ccccc1 (stereo unspecified),,inactive,inactive,-16%
CC[N+]1(CC)CCC(=C(c2ccccc2)c2ccccc2)C1C (stereo unspecified),,inactive,inactive,-5.67%
CC(=O)N1CCN(C(=O)Cc2ccc(Nc3ncc(F)c(Nc4ccc(C(=O)Nc5ccccc5Cl)cc4)n3)cc2)CC1,13.5 µM (active),inactive,inactive,
Cc1cc(OCCCS(C)(=O)=O)cc(C)c1-c1cccc(COc2ccc(C3=CC(=O)NS3=O)cc2)c1 (stereo unspecified),,inactive,inactive,-18.3%
C=C(C(=O)O)C1CC2=C(C)C(=O)CC2C(C)CC1O (stereo unspecified),12 µM (active),inactive,inactive,
COC1CC(O[C@H]2CC[C@@]3(C)C(=CC[C@]4(O)C3[C@H](O)[C@@H](O)[C@]3(C)[C@@H]([C@H](C)O)CC[C@@]34O)C2)OC(C)C1OC1CC(OC)C(OC2CC(OC)C(OC3OC(C)C(OC4OC(CO)C(O)C(O)C4O)C(OC)C3O)C(C)O2)C(C)O1 (stereo partly specified),,inactive,inactive,-4.58%
C/C=C/C=C/C1=C2C(=O)C3(C)C4C(C(=O)CC(O)/C=C/C)=C(O1)C1(C)C2C2(C)OC1(O)C4(C)OC23O (stereo unspecified),,inactive,inactive,-2.68%
Cc1sc(C)c(C(=O)NC2(c3ccc(C(=O)O)cc3)CC2)c1Cc1ccc(C(F)(F)F)cc1,,inactive,inactive,-4.77%
COc1cc(O)c2c(c1)C1(OC2=O)C(C)=CC(=O)C1O (stereo unspecified),,inactive,inactive,-16%
COc1cc(C(=O)OC[C@@]2(O)CO[C@@H](O[C@H]3[C@H](Oc4ccc(C(=O)O)cc4OC)O[C@H](CO)[C@@H](O)[C@@H]3O)[C@@H]2O)ccc1O,,inactive,inactive,-13.7%
CC1OC(OC2C(OC3C(O[C@H]4CC[C@@]5(C)C(CC[C@]6(C)C5C(=O)CC5=C7CC(C)(C)CC(O)[C@]7(C)CC[C@]56C)C4(C)C)OC(C(=O)O)C(O)C3O)OCC(O)C2O)C(O)C(O)C1O (stereo partly specified),,inactive,inactive,-11.5%
C/C=C/C=C/C=C/C(=O)O[C@@H]1[C@@H](OC)C2=C(C(=O)N(C(CCC(=O)O)C(=O)O)C2)[C@@]2(C)CCCC(C)(C)[C@H]12 (stereo partly specified),,inactive,inactive,-27.5%
OC[C@H]1O[C@@H](OCCc2ccccc2)[C@H](O[C@@H]2OC[C@@H](O)[C@H](O)[C@H]2O)[C@@H](O)[C@@H]1O,,inactive,inactive,-11.5%
Cn1cc(-c2ccc3nnc(Sc4ccc5nn(C)cc5c4)n3n2)cn1,,inactive,inactive,-4.46%
COc1cc2oc(-c3ccc(O)cc3O)cc2c(OC)c1CC=C(C)C,,inactive,inactive,9.82%
C[C@]1(OC(=O)/C=C/c2ccccc2)C[C@H](O)[C@]2(O)C=CO[C@@H](O[C@@H]3O[C@H](CO)[C@@H](O)[C@H](O)[C@H]3O)C12 (stereo partly specified),,inactive,inactive,-18.3%
CC1(CO)CC[C@]2(C(=O)O[C@@H]3O[C@H](CO)[C@@H](O)[C@H](O)[C@H]3O)CC[C@]3(C)C(=CCC4[C@@]5(C)C[C@H](O)[C@H](O[C@@H]6OC[C@@H](O)[C@H](O)[C@H]6O)[C@@](C)(CO)C5CC[C@]43C)C2C1 (stereo partly specified),,inactive,inactive,-16%
CC(=O)c1ccc(O[C@@H]2OC[C@@H](O)[C@H](O)[C@H]2O[C@]2(CO)O[C@H](CO)[C@@H](O)[C@@H]2O)c(O)c1,,inactive,inactive,-9.92%
CC1=CC(=O)OC(C)(CC(C)(O)C(=O)O)C1 (stereo unspecified),,inactive,inactive,-15.3%
CN[C@H](CC(C)C)C(=O)N[C@H]1C(=O)N[C@@H](CC(N)=O)C(=O)N[C@H]2C(=O)N[C@H]3C(=O)N[C@H](C(=O)N[C@H](C(=O)O)c4cc(O)cc(O)c4-c4cc3ccc4O)[C@H](O[C@H]3C[C@](C)(N)[C@@H](O)[C@H](C)O3)c3ccc(c(Cl)c3)Oc3cc2cc(c3O[C@@H]2O[C@H](CO)[C@@H](O)[C@H](O)[C@H]2O[C@H]2C[C@](C)(NCc3ccc(-c4ccc(Cl)cc4)cc3)[C@@H](O)[C@H](C)O2)Oc2ccc(cc2Cl)[C@H]1O,,inactive,inactive,27%
